From the supplement of paper PMC6555819

Columns and labels:
Test in all cases: PBM binding z-score (relative to random genomic background probes); higher = stronger binding; sequences stand for … in GC…GCGATTGACAGCGTAGAATGAAGG
[1] = test system: FXR:RXRa (NR concentration 270 nM, RXRa partner concentration 90 nM)
Outline: (§1)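 For binding z-scores, the reference was random background probes on custom Agilent 4×180K protein-binding microarrays. These arrays were incubated 1 h with ligand-free nuclear receptor dimers in PBS pH 7.4, 2% milk, 0.02% Triton X-100, 1 mM DTT, 0.2 mg/mL BSA and 0.4 mg/ml salmon testes DNA. Fluorescence was scanned after antibody detection of each partner (one per run) and regression-normalized.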

[2] = test system: LXRa:RXRa (NR concentration 270 nM, RXRa partner concentration 90 nM)
Outline: as §1

[3] = test system: LXRa homodimer (NR concentration 270 nM)
Outline: as §1

[4] = test system: LXRb:RXRa (NR concentration 270 nM, RXRa partner concentration 90 nM)
Outline: as §1

[5] = test system: LXRb homodimer (NR concentration 270 nM)
Outline: as §1

[6] = test system: PPARa:RXRa (NR concentration 270 nM, RXRa partner concentration 90 nM)
Outline: as §1

[7] = test system: PPARg:RXRa (NR concentration 180 nM, RXRa partner concentration 90 nM)
Outline: as §1

[8] = test system: PPARg:RXRa 270nM:90nM, anti-RXR (NR concentration 270 nM, RXRa partner concentration 90 nM)
Outline: as §1

[9] = test system: PPARg:RXRa 30nM:10nM, anti-RXR (NR concentration 30 nM, RXRa partner concentration 10 nM)
Outline: as §1

[10] = test system: PPARg:RXRa 90nM:30nM, anti-RXR (NR concentration 90 nM, RXRa partner concentration 30 nM)
Outline: as §1

[11] = test system: PPARg:RXRa DBDmut IVT, anti-RXR (DBD mutation: RXRa K156A/R161A, NR concentration 270 nM, RXRa partner concentration 90 nM)
Outline: as §1

[12] = test system: PPARg:RXRa IVT, anti-PPARg (NR concentration 270 nM, RXRa partner concentration 90 nM)
Outline: as §1

[13] = test system: PPARg DBDmut:RXRa IVT, anti-PPARg (DBD mutation: PPARg1 K132A/R137A, NR concentration 270 nM, RXRa partner concentration 90 nM)
Outline: as §1

[14] = test system: PPARg DBDmut IVT, anti-PPARg (DBD mutation: PPARg1 K132A/R137A, NR concentration 270 nM)
Outline: as §1

[15] = test system: PPARg homodimer (NR concentration 180 nM)
Outline: as §1

[16] = test system: PXR:RXRa (NR concentration 270 nM, RXRa partner concentration 90 nM)
Outline: as §1

[17] = test system: PXR homodimer (NR concentration 270 nM)
Outline: as §1

[18] = test system: RARa:RXR (NR concentration 270 nM, RXRa partner concentration 90 nM)
Outline: as §1

[19] = test system: RARa homodimer (NR concentration 270 nM)
Outline: as §1

[20] = test system: RARb:RXRa (NR concentration 270 nM, RXRa partner concentration 90 nM)
Outline: as §1

| Sequence | PBM binding z-score [1] | PBM binding z-score [2] | PBM binding z-score [3] | PBM binding z-score [4] | PBM binding z-score [5] | PBM binding z-score [6] | PBM binding z-score [7] | PBM binding z-score [8] | PBM binding z-score [9] | PBM binding z-score [10] | PBM binding z-score [11] | PBM binding z-score [12] | PBM binding z-score [13] | PBM binding z-score [14] | PBM binding z-score [15] | PBM binding z-score [16] | PBM binding z-score [17] | PBM binding z-score [18] | PBM binding z-score [19] | PBM binding z-score [20] |
| --- | --- | --- | --- | --- | --- | --- | --- | --- | --- | --- | --- | --- | --- | --- | --- | --- | --- | --- | --- | --- |
| TCTAGTTGGTCACAGGTCACACACTCGAAATGCG | 2.89 | 2.92 | 1.82 | 3.13 | 0.99 | 4.37 | 7.08 | 6.5 | 6.07 | 7.04 | 3.01 | 4.53 | 1.58 | 1.96 | 2.52 | 3.06 | 0.924 | 3.51 | 1.49 | 3.33 |
| CGTCAATGTTCAAGGTAACGTAACAGAAAGCAGC | -0.00254 | -0.129 | -0.233 | 0.0792 | 0.0791 | -0.0522 | 0.532 | 0.03 | 0.263 | 0.00705 | -0.165 | 0.397 | 0.371 | 0.433 | 0.235 | 0.00739 | -0.0049 | -0.00308 | 0.0887 | 0.375 |
| CAAACTAGGTCACGAAAGGTCTAAGTCGAATGAC | 4.46 | 4.6 | 0.351 | 3.17 | 0.461 | 5.52 | 9.08 | 7.4 | 5.87 | 7.6 | 8.65 | 9.08 | 1.37 | 1.82 | 2.76 | 3.68 | 0.0383 | 3.59 | 0.679 | 4.39 |
| ATCTCTAGGTAACCAGGTTCAGTGAATGCCGAAC | 0.339 | 0.277 | 0.415 | 0.528 | 0.703 | 1.37 | 0.883 | 0.861 | 0.15 | 0.492 | 3.75 | 3.09 | 0.459 | 0.795 | 1.07 | 0.948 | 0.388 | 0.808 | 0.438 | 0.668 |
| CGAGCTAGGTCATTGACAGGACAGTGAATAGTAA | 5.01 | 3.11 | 0.348 | 2 | -0.314 | 3.33 | 2.12 | 2.15 | 0.406 | 1.34 | 3.51 | 2.78 | 0.0808 | -0.146 | 0.918 | 1.54 | 0.31 | 2.18 | -0.128 | 3.66 |
| TCTATTAGTTGAAGGGCTACCGACGAGTCCGTTT | 0.932 | 0.924 | 0.312 | 0.431 | 0.511 | 0.594 | -0.151 | 2.01 | 3.62 | 2.96 | 2.41 | 0.0404 | 0.251 | -0.451 | 1.24 | 0.647 | 0.375 | 0.611 | 1.16 | 0.525 |
| TCATATAGGTAAATGCTAGGTGAACGTCCGATCT | 0.421 | 0.682 | 0.358 | 0.608 | -0.229 | 1.36 | 1.09 | 2.06 | 3.51 | 2.65 | 4.03 | 2.94 | 0.935 | 1.01 | 0.675 | 0.493 | 0.0506 | 0.769 | 0.634 | 0.536 |
| ATCTCTTGGTAAAGTTCAGTGAAAGATCGATAGA | 1.08 | 2.09 | 1.65 | 1.6 | 1.5 | 1.69 | 1.54 | 3.02 | 1.39 | 2.65 | 0.216 | 0.63 | 1.4 | 1.94 | 1.76 | 2.41 | 2.31 | 1.63 | 1.65 | 2.82 |
| ATCGAAAAGTCGACGAGGTGAGTATACACCGTTT | 0.048 | -0.0396 | -0.471 | 0.0525 | -0.29 | 0.426 | 0.914 | 0.0655 | 0.0856 | -0.125 | -0.448 | 0.432 | 0.0649 | 0.51 | -0.218 | 0.103 | -0.0447 | 0.451 | -0.121 | 0.388 |
| CAAACTTGGTCAAGAGGTCAAAGTCCGCTTCCCG | 5.72 | 5.27 | 5.52 | 5.04 | 1.18 | 5.37 | 4.2 | 5.18 | 2.94 | 4.56 | 2.35 | 3.8 | 0.805 | 0.619 | 2.46 | 5.73 | 1.66 | 6.15 | 1.11 | 4.47 |
| CCAGATAGGTGAAAGGTAACTCAGTCTGGTACGC | 0.688 | 0.694 | 0.0245 | 1.14 | -0.143 | 4.2 | 7.95 | 7.54 | 7.57 | 7.93 | 5.2 | 4.32 | 0.289 | -0.0951 | 1.74 | 1.02 | 0.111 | 2.13 | 0.659 | 1.31 |
| CGAACTAGGTCATCCAGGACAGTGCATACATTGA | 4.36 | 2.32 | 0.87 | 2.15 | 0.0357 | 4.85 | 7.67 | 6.47 | 3.97 | 5.85 | 8.26 | 8.19 | 1.89 | 1.6 | 1.98 | 2.11 | 1.49 | 2.35 | 0.873 | 3.91 |
| TCTCGGAGGACAGGAAGGTCAGAGCTTTCCAGAG | 0.736 | 1.07 | 0.00105 | 0.899 | -0.565 | 1.87 | -0.0448 | 1.49 | 2.39 | 1.78 | 1.52 | 0.389 | -1.38 | -1.7 | 0.357 | 1.36 | -0.0214 | 1.42 | 0.192 | 2.76 |
| TTACCAAGGTGAGCTGAGGTCGCTGATCCAACTC | 1.17 | 0.578 | -0.612 | 0.416 | -1.44 | 1.52 | 0.0966 | 1 | -0.104 | 0.763 | 1.38 | 1.87 | -1.62 | -0.0566 | -0.197 | 3.58 | -0.341 | 1.5 | -1.47 | 1.95 |
